Test results published in PubChem BioAssay.
Results filed as inconclusive are left out. The source made the active and inactive calls. Cut-off read from the data, not from the text of the source, unless noted: active = percent of DMSO control GFP below about 86%; inactive = the rest, inconclusive results apart.

Columns and labels:
[1] = yeast TOR pathway RPL19A-GFP modulators, primary screen, cell-based, S. cerevisiae, multiplex flow cytometry (AID 1862);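 note: lower values mimic rapamycin by blocking the RPL19A rise seen in DMSO cells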; settings: S. cerevisiae RPL19A-GFP strain, flow cytometry fluorescence, 3 h; at 10 µM; stronger effect = lower value
[2] = modulators of MEP2-GFP levels in yeast, primary screen, S. cerevisiae, multiplex flow cytometry (AID 1867;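 active = GFP response, as percent of the DMSO control, above the screen-wide mean plus 3 SD, about 139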;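 note: median GFP channel fluorescence of barcode-gated MEP2-GFP cells measured by flow cytometry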); settings: S. cerevisiae MEP2-GFP strain, 3 h, at 10 µM, stronger effect = higher value, 100% means same as DMSO wells
[3] = modulators of CIT2-GFP expression in yeast, primary screen, S. cerevisiae, GFP fusion, multiplex flow cytometry (AID 1870;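 active = percent response above a set limit, the screen-wide mean plus 3 SD, cut at about 130% in these data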;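 note: barcoded CIT2-GFP strain pooled with four other GFP strains with rapamycin as positive control; median GFP fluorescence per well over plate mean of DMSO wells so 100% = DMSO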); settings: 3 h, at 10 µM, stronger effect = higher value
[4] = modulators of LAP4-GFP expression in yeast, primary screen, S. cerevisiae, multiplex flow cytometry (AID 1873;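 active = GFP signal, as percent of the solvent control, above the screen mean plus 3 SD, about 149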); settings: 3 h, at 10 µM, stronger effect = higher value
[5] = inhibitors of CD8+ T cell-vesicle binding, pilot screen, LFA-1/ICAM-1 modulator project, MLPCN validation set, flow cytometry (AID 2523;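 active = response below a set limit, under 55% cells CD8-positive and vesicle-bound, and CD8 cells' 90th-percentile brightness under 279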;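 for vesicle binding response: mean PE anti-B7-1 fluorescence of CD8+ cells relative to row control; 100% = QL9-loaded vesicles with DMSO vehicle in the same plate row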); settings: 2C mouse CD8+ T cells, at 7 µM, stronger effect = lower value; double positive events: measured here: CD8+/vesicle+ event percentage
[6] = target: Integrin beta-1 (Homo sapiens) + Integrin alpha-4 (Homo sapiens) (UniProt P13612+P05556); test: inhibition of HUTS-21 binding to VLA-4, pilot screen, VLA-4 allosteric modulator project, U937 cells, HUTS-21 mAb, flow cytometry, validation set (AID 2674;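 active = inhibition above 50%, about 3 SD of the validation set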;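 note: antibody binding induced by the VLA-4 ligand LDV present at three times its Kd; 0% = LDV ligand with antibody and no compound and 100% = antibody without LDV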); settings: HUTS-21 LIBS mAb binding, at 6.7 µM, stronger effect = higher value, binding induced by LDV ligand
[7] = superoxide lowering in aged yeast cells, pilot screen, validation compound set (AID 2706;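 active = superoxide response below 65% of plate, a cut near 3 SD across the whole screen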;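 note: yeast exposed to compound for one week at 30 degrees C before staining; 100% = mean of all compound wells on the same plate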); settings: S. cerevisiae aging, superoxide DHE fluorescence; at 10 µM, stronger effect = lower value
[8] = target: Beta-adrenergic receptor kinase 1 (Homo sapiens) (UniProt P25098); test: GRK2 binders displacing RNA aptamer, biochemical, validation, human GRK2, bead flow cytometry (AID 488806;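 active = aptamer binding inhibition above 30%, about 3 SD of noise from non-fluorescent compounds; inactive = inhibition at or below 30%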); settings: bead-bound GRK2, FAM-aptamer displacement, at 10 µM, stronger effect = higher value
[9] = target: Beta-2 adrenergic receptor (Homo sapiens) (UniProt P07550); test: beta2AR agonists driving receptor internalization, pilot screen, cell-based, FAP fluorogen, flow cytometry, validation set (AID 504459;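 active = percent response above 42, roughly 3 SD of non-fluorescent test compounds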;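 note: agonist-driven loss of surface beta2AR via internalization measured by FAP dye flow cytometry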); settings: Am2.2-beta2AR cells, FAP surface receptor flow cytometry; at 10 µM; stronger effect = higher value
[10] = target: AP-2 complex subunit beta (Homo sapiens) (UniProt P63010); test: inhibitors of arrestin peptide binding to AP2, pilot screen, biochemical, validation set, GST-AP2 beads, flow cytometry (AID 504541;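 active = inhibition above 54%, about 3 SD of non-fluorescent compounds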;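 note: AP2 carries R879A mutation and is captured from E. coli lysate; bead-bound FITC arrestin peptide fluorescence measuring arrestin peptide binding to AP2; 0% = DMSO wells and 100% = excess unlabeled arrestin peptide control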); settings: FITC arrestin peptide, at 10 µM, stronger effect = higher value, AP2 beta2 appendage fragment, R879A mutant
[11] = yeast V-ATPase proton transport modulators, S. cerevisiae, pHLuorin, HTS validation (AID 504600; in the data active = response above about 15%;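 note: plate controls were DMSO for no effect and reference compound for full effect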); settings: S. cerevisiae pHLuorin cytosolic pH, at 10 µM, stronger effect = higher value
[12] = tested on: anti-desmoglein-3 scFv antibody binding to human DSG3; test: inhibitors of anti-DSG3 scFv binding to DSG3, pilot screen, biochemical, validation compound set, bead-based, flow cytometry (AID 588368;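 active = binding below the plate cutoff, the plate median minus 3 SD, with a reading above zero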;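 note: signal is the median channel fluorescence of bead-bound GFP antibody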); settings: Protein G beads, DSG3-Fc, scFv-GFP binding, at 10 µM, stronger effect = lower value
[13] = inhibitors of fungal efflux pumps CDR1, CDR2, MDR1, pilot screen, validation compound set, multiplex, phenotypic (AID 588506;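 active = efflux inhibition above 0.42, the validation set average plus 4 SD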;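 note: Nile Red retained in cells so higher fluorescence means more efflux inhibition; 0 = negative control wells and 1 = enniatin B 25 µM full block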); settings: S. cerevisiae pump-expressing triplex, Nile Red efflux flow cytometry; at 10 µM; stronger effect = higher value; the pumps come from Candida albicans
[14] = target: ATP-binding cassette sub-family B member 6 (Homo sapiens) (UniProt Q9NP58); test: ABCB6 transporter inhibitors, pilot screen, K562-ABCB6 cells, flow cytometry, validation set (AID 588550;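 active = inhibition above the screen-wide mean plus 3 SD, about 51%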;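 note: 0% = DMSO wells and 100% = benzethonium chloride 70 µM positive control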); settings: K562-ABCB6 porphyrin accumulation, 1 h, at 10 µM, stronger effect = higher value
[15] = promoters of myeloid differentiation in arrested cells, primary screen, cell-based, GFP/MAC1 double positive, flow cytometry, validation set (AID 588685;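 active = differentiation response of at least 50%, scaled between solvent and reference control, from cells with both markers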;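 note: compound exposure lasts four days before antibody staining and flow analysis; 0% = DMSO wells and 100% = 5 µM fulvestrant positive control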); settings: ER-HoxA9 marrow cells, stronger effect = higher value, normalized: vehicle 0, fulvestrant 100
[16] = modulators of AGP1-GFP expression in yeast TOR pathway, primary screen, cell-based, multiplex flow cytometry, S. cerevisiae (AID 1887;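 active = GFP signal above the screen-wide mean plus 3 SD, that is over about 124.5% of the solvent control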;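 note: AGP1-GFP fusion strain of S. cerevisiae within a five-strain barcoded multiplex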); settings: 3 h, at 10 µM, stronger effect = higher value

Chain of AP-2 complex subunit beta (Homo sapiens) (P63010 whole entry, looked up, the tested form may be a part, one chain of several): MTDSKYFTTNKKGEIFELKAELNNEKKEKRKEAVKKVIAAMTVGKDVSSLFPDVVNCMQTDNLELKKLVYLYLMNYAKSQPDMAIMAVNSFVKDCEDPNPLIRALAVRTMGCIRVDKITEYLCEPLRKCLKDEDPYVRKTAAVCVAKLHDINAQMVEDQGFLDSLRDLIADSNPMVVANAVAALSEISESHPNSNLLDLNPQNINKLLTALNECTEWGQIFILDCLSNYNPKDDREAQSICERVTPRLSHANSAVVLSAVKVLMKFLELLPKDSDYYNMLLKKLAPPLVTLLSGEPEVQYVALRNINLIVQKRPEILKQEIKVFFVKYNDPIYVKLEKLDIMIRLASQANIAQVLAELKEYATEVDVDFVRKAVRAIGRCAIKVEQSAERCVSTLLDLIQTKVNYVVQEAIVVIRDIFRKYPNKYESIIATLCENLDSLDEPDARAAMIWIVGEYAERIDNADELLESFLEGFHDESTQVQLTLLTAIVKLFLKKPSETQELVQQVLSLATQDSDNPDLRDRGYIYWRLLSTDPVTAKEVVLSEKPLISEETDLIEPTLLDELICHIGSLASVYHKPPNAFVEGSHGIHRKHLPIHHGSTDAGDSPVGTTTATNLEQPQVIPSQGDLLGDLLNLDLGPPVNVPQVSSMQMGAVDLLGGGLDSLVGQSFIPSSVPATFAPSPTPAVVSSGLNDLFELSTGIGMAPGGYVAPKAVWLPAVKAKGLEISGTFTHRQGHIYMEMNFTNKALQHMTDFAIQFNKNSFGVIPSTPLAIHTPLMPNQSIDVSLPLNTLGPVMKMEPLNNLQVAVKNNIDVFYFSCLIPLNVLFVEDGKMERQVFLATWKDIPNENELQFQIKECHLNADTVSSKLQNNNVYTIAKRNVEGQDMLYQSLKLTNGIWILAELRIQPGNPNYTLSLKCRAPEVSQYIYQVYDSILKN
Chain of ATP-binding cassette sub-family B member 6 (Homo sapiens) (Q9NP58 whole entry, looked up): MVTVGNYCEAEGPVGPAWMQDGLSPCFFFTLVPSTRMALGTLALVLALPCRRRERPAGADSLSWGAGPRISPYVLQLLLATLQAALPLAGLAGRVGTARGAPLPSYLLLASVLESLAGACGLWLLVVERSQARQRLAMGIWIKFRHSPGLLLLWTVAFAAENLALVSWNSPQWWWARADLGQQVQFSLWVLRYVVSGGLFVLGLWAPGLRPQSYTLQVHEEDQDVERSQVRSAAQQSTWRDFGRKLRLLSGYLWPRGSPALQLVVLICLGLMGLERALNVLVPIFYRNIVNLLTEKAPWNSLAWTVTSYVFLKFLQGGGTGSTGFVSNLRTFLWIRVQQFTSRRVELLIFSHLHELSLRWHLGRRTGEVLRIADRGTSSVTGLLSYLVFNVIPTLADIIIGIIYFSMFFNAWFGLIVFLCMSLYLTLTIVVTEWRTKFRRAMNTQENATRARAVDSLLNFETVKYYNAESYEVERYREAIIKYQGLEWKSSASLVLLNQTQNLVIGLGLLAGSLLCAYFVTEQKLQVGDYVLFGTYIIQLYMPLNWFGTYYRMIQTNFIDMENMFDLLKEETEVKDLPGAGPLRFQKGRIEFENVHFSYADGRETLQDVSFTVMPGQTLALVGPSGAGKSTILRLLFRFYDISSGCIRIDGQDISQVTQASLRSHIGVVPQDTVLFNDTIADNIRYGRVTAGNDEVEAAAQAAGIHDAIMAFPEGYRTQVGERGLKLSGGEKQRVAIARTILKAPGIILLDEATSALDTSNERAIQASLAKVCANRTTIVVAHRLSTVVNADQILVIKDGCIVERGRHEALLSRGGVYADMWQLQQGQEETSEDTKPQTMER
Chain of Integrin beta-1 (Homo sapiens) + Integrin alpha-4 (Homo sapiens) (P05556 whole entry, looked up): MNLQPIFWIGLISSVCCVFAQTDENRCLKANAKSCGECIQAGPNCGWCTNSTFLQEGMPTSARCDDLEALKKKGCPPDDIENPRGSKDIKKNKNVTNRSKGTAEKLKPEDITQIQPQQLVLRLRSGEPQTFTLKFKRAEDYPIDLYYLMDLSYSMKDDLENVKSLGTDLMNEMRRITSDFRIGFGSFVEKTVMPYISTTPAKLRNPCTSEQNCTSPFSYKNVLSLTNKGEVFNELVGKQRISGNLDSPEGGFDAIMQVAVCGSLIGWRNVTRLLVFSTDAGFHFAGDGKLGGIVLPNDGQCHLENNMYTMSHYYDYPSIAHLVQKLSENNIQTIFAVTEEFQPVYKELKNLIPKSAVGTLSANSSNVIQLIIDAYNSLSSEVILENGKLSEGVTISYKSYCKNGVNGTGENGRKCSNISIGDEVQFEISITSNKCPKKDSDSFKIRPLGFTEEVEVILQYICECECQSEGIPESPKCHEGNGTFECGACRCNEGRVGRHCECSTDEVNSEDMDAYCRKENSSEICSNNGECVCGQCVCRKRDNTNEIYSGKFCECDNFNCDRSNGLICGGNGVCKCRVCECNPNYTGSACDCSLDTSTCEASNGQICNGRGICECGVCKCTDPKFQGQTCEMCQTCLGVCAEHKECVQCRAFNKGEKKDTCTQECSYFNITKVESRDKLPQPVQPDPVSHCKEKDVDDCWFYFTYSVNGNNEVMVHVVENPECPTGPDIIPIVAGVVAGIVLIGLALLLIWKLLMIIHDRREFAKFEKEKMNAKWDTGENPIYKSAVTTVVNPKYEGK
Chain of Integrin beta-1 (Homo sapiens) + Integrin alpha-4 (Homo sapiens) (P13612 whole entry, looked up): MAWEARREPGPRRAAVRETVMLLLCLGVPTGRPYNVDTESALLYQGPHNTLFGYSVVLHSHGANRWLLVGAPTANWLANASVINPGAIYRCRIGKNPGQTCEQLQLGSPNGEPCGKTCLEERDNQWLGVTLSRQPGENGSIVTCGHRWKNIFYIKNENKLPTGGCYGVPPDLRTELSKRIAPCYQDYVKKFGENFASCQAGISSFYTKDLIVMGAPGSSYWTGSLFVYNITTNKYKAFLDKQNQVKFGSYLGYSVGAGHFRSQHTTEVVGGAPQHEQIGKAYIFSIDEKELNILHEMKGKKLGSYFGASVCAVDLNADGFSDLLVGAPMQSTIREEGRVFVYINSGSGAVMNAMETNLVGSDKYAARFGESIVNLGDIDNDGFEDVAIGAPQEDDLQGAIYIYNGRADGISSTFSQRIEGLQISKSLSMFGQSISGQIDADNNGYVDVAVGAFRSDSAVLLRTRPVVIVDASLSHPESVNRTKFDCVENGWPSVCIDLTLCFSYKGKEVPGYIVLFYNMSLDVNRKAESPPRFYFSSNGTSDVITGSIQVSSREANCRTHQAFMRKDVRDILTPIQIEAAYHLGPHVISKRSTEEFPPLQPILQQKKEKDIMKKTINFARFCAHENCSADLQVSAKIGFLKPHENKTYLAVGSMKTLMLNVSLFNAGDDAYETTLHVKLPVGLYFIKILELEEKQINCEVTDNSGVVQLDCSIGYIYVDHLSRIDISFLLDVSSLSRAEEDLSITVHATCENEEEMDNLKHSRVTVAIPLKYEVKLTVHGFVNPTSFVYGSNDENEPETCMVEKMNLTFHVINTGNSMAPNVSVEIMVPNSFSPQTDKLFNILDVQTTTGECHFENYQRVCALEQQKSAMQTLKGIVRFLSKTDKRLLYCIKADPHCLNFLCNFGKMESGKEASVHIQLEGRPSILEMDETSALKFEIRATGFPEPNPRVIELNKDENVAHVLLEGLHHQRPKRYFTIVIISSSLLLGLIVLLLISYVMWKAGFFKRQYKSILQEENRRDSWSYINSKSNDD
Chain of Beta-2 adrenergic receptor (Homo sapiens) (P07550 whole entry, looked up): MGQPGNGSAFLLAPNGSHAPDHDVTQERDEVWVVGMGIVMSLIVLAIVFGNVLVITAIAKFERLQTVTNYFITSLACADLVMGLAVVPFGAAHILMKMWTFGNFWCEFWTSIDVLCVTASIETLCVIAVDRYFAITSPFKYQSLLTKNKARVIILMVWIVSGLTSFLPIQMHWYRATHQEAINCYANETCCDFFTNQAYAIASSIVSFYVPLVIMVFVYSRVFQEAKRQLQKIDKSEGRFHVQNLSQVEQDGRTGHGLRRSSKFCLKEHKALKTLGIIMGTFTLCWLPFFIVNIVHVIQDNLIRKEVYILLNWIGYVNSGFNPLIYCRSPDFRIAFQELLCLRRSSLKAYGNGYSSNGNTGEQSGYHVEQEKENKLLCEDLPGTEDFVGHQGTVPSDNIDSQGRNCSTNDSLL
Chain of Beta-adrenergic receptor kinase 1 (Homo sapiens) (P25098 whole entry, looked up): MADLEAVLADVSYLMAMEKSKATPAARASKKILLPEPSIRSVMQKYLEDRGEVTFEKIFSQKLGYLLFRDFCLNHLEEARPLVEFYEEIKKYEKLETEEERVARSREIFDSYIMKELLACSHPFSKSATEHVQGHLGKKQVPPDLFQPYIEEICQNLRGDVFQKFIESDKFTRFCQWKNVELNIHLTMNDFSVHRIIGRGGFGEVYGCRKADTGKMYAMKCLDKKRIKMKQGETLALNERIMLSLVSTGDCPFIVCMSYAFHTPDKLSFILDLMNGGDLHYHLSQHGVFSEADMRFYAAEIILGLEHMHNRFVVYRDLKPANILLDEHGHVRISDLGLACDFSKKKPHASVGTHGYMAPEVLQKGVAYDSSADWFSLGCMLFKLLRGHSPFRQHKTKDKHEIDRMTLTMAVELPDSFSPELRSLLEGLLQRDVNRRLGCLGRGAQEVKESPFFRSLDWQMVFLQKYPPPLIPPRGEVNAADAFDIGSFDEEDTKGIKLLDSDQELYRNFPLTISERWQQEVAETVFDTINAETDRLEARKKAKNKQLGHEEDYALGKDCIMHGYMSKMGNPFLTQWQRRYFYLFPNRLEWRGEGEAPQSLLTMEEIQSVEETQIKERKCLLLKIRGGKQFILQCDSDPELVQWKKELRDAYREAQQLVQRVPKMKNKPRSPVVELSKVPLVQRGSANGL

Row | Compound | percent of DMSO control GFP [1] | GFP response vs DMSO [2] | percent response of DMSO control [3] | GFP response vs DMSO [4] | double positive events [5] | vesicle binding response [5] | inhibition [6] | superoxide response (% of plate) [7] | aptamer binding inhibition [8] | response [9] | inhibition [10] | response [11] | binding (% of control) [12] | efflux inhibition (fraction of control) [13] | inhibition [14] | differentiation response [15] | GFP response, % of DMSO [16]
1 | COc1cccc(N2C(=O)[C@H]3C(C(=O)c4cnccn4)=NN[C@H]3C2=O)c1 | 93.5% (inactive) | 123% (inactive) | 111% (inactive) | 79.8% (inactive) | 63.5% | 191% (inactive) | 14.2% (inactive) | 106% (inactive) | 2% (inactive) | -6.07% (inactive) | -1.17% (inactive) | -1.86% (inactive) | 98.9% (inactive) | -0.13 (inactive) | 8% (inactive) | -4.91% (inactive) | –
2 | Cc1ccccc1NC(=O)C1c2ccccc2Oc2ccccc21 | 96.1% (inactive) | 120% (inactive) | 110% (inactive) | 77.6% (inactive) | 65.5% | 217% (inactive) | 4.52% (inactive) | 86.5% (inactive) | 2% (inactive) | -5.21% (inactive) | -0.97% (inactive) | -0.9% (inactive) | 105% (inactive) | 0.16 (inactive) | 12% (inactive) | -4.09% (inactive) | –
3 | CCOC(=O)Cc1c(C)nc(N)[nH]c1=O | 101% (inactive) | 95.1% (inactive) | 102% (inactive) | 91.4% (inactive) | 64.8% | 276% (inactive) | -1.49% (inactive) | – | 3% (inactive) | -4.96% (inactive) | -8.2% (inactive) | -0.76% (inactive) | 107% (inactive) | 0.52 (active) | 15% (inactive) | 22.7% (inactive) | 94.3% (inactive)
4 | CC1(C)CC(=O)C(C(=O)CCCCC(=O)C2C(=O)CC(C)(C)CC2=O)C(=O)C1 | 105% (inactive) | 114% (inactive) | 112% (inactive) | 91.3% (inactive) | 76% | 197% (inactive) | -6.15% (inactive) | 97.2% (inactive) | -1% (inactive) | -2.15% (inactive) | -8.71% (inactive) | -8.22% (inactive) | 114% (inactive) | -0.24 (inactive) | 14% (inactive) | -2.46% (inactive) | –
5 | COc1ccc(C(=O)Nc2ccccc2C(=O)NCCCn2ccnc2)cc1 | 91.3% (inactive) | 115% (inactive) | 93.9% (inactive) | 75.4% (inactive) | 59.2% | 82.8% (inactive) | 1.61% (inactive) | 101% (inactive) | 5% (inactive) | -7.51% (inactive) | 7.74% (inactive) | -1.7% (inactive) | 104% (inactive) | 0.23 (inactive) | 12% (inactive) | -4.91% (inactive) | –
6 | O=C(OCC1OC2OC3(CCCCC3)OC2C2OC3(CCCCC3)OC12)c1ccccc1 (stereo not drawn) | 90.9% (inactive) | 104% (inactive) | 116% (inactive) | 76.5% (inactive) | 60.9% | 154% (inactive) | 5.49% (inactive) | 102% (inactive) | 5% (inactive) | 11.7% (inactive) | 5.67% (inactive) | 1.42% (inactive) | 128% (inactive) | 0.09 (inactive) | 5% (inactive) | -0.82% (inactive) | –
7 | COc1cc(C2C(C(=O)c3ccc(C)o3)=C(O)C(=O)N2Cc2cccnc2)ccc1O (stereo not drawn) | 102% (inactive) | 119% (inactive) | 106% (inactive) | 81.4% (inactive) | 68.3% | 171% (inactive) | 2.58% (inactive) | 110% (inactive) | 2% (inactive) | -8.26% (inactive) | -5.82% (inactive) | 4.05% (inactive) | 99.4% (inactive) | 0.34 (inactive) | 9% (inactive) | -0.82% (inactive) | –
8 | CC(=O)OC[C@H]1O[C@@H](n2ncc(=O)[nH]c2=O)[C@H](OC(C)=O)[C@@H]1OC(C)=O | 94.8% (inactive) | 114% (inactive) | 119% (inactive) | 78.1% (inactive) | 53.4% | 78.5% (active) | 5.49% (inactive) | 105% (inactive) | 6% (inactive) | -6.75% (inactive) | -6.69% (inactive) | -0.17% (inactive) | 109% (inactive) | -0.13 (inactive) | -40% (inactive) | 20.5% (inactive) | –
9 | N=C(N)c1ccc(OCCCCCOc2ccc(C(=N)N)cc2)cc1 | 107% (inactive) | 105% (inactive) | 96.5% (inactive) | 110% (inactive) | 53.8% | – | -7.79% (inactive) | 98% (inactive) | -23% (inactive) | 20.7% (inactive) | -15.3% (inactive) | -1.89% (inactive) | 112% (inactive) | 0.285 (inactive) | 9% (inactive) | 8.59% (inactive) | 99.6% (inactive)
10 | Cc1cccc(N(C)C(=S)Oc2ccc3ccccc3c2)c1 | 94.4% (inactive) | 114% (inactive) | 95.2% (inactive) | 78.7% (inactive) | 86.4% | – | -8.09% (inactive) | 87.4% (inactive) | 0% (inactive) | 11.2% (inactive) | -3.34% (inactive) | 4.82% (inactive) | 106% (inactive) | -0.38 (inactive) | 8% (inactive) | -1.64% (inactive) | 97.5% (inactive)
11 | CN(C)CCCN1c2ccccc2CCc2ccc(Cl)cc21 | 100% (inactive) | 99.7% (inactive) | 101% (inactive) | 98% (inactive) | 65% | – | 12.3% (inactive) | 97.5% (inactive) | -3% (inactive) | 38.7% (inactive) | -2% (inactive) | -7.85% (inactive) | 112% (inactive) | 0.51 (active) | 18% (inactive) | -10.4% (inactive) | 97.1% (inactive)
12 | O=c1n(CCCN2CCN(c3cccc(Cl)c3)CC2)nc2ccccn12 | 91.5% (inactive) | 112% (inactive) | 106% (inactive) | 75.9% (inactive) | 69.6% | – | 1.61% (inactive) | 102% (inactive) | 2% (inactive) | 2.3% (inactive) | -2.13% (inactive) | 1.41% (inactive) | 102% (inactive) | -0.2 (inactive) | 11% (inactive) | 5.73% (inactive) | 92.4% (inactive)
13 | CCCNC(=O)NS(=O)(=O)c1ccc(Cl)cc1 | 98.2% (inactive) | 104% (inactive) | 97.1% (inactive) | 101% (inactive) | 48% | – | 1.12% (inactive) | 99.1% (inactive) | 2% (inactive) | -4.85% (inactive) | 11.1% (inactive) | -3.28% (inactive) | 102% (inactive) | -0.02 (inactive) | 2% (inactive) | 8.02% (inactive) | 103% (inactive)
14 | O=C1NCC2=C1C(c1ccccc1)Nc1ccccc1N2 (stereo not drawn) | 94.6% (inactive) | 112% (inactive) | 102% (inactive) | 75.9% (inactive) | 65.6% | 205% (inactive) | 9.37% (inactive) | 100% (inactive) | 1% (inactive) | -9.09% (inactive) | 1.06% (inactive) | -0.53% (inactive) | 102% (inactive) | 0.16 (inactive) | 7% (inactive) | -4.09% (inactive) | –
15 | CN(C)CCOc1ccc(Cl)cc1C(C)(C)C | 103% (inactive) | 98.5% (inactive) | 105% (inactive) | 122% (inactive) | 40.5% | – | 7.76% (inactive) | 105% (inactive) | -1% (inactive) | -20.4% (inactive) | -1.49% (inactive) | -1.18% (inactive) | 99.5% (inactive) | 0.05 (inactive) | 5% (inactive) | -16.8% (inactive) | 109% (inactive)
16 | O=c1c2ccccc2nnn1Cc1cccc2ccccc12 | 89.1% (inactive) | 105% (inactive) | 103% (inactive) | 78.7% (inactive) | 61% | 217% (inactive) | -13.9% (inactive) | 103% (inactive) | 1% (inactive) | -3.06% (inactive) | -7.09% (inactive) | 3.28% (inactive) | 99% (inactive) | -0.2 (inactive) | 13% (inactive) | -0.82% (inactive) | –
17 | CC1(C)C2CCC1(C)C(OCC[N+](C)(C)CC(=O)OC1CCCCC1)C2 (stereo not drawn) | 88% (inactive) | 104% (inactive) | 104% (inactive) | 78.1% (inactive) | 70% | 196% (inactive) | 12.3% (inactive) | 95.2% (inactive) | -4% (inactive) | -4.15% (inactive) | -2.94% (inactive) | 3.18% (inactive) | 109% (inactive) | -0.06 (inactive) | 6% (inactive) | -5.73% (inactive) | –
18 | COC(=O)c1ccc(CC(=O)c2ccc(O)cc2O)o1 | 93.5% (inactive) | 119% (inactive) | 91.3% (inactive) | 79.8% (inactive) | 72.3% | 248% (inactive) | -32.3% (inactive) | 93.2% (inactive) | 4% (inactive) | 7.39% (inactive) | 5.21% (inactive) | 18.1% (active) | 109% (inactive) | -0.24 (inactive) | -45% (inactive) | 4.91% (inactive) | –
